Results reported in PubChem BioAssay.
“And” between values parts separate entries of the source, which are not always exact repeats. Identical values can stand only once. The source made the active and inactive calls.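 The calls were made as follows, unless noted: active = inhibition at or above 50% relative to wild type and mutant plate controls; inactive = inhibition below 50%.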

Experiments:
[1] = inhibitors of TNFa-induced NFkB p65 translocation, primary screen, imaging, HUVEC, MLSMR starter and 10KST1 sets (AID 438;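 active = inhibition above 20% together with a positive visual image hit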;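 also: compound added about 3h40 before a 20 min TNFalpha stimulation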;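 as to inhibition: signal is the nuclear over cytoplasmic p65 intensity ratio per well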); conditions: HUVEC TNFa-induced p65 nuclear translocation; cell count: measured here: nuclei count (cytotoxicity indicator), at 2.08 µM; inhibition: at 2 µM, stronger effect = higher value, 0% TNFa-plus-vehicle, 100% no-TNFa wells
[2] = reduction of polyQ htt aggregates in cells – imaging, exon1htt(103Q)mCFP cells, high-content imaging, primary screen (AID 483;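 active = visual image review flags a hit and inhibition of aggregation exceeds 20%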;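 also: compound exposure lasted 3 days before fixation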;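 as to nuclei count: percent of the per-plate median nuclei count of sample wells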); conditions: exon1htt(103Q)mCFP cell line, aggregate imaging, at 2 µM; inhibition of aggregation: stronger effect = higher value; nuclei count: measured here: cell count, toxicity
[3] = endothelial E-selectin expression blockers – imaging, HUVEC, immunofluorescence, MLSMR starter and 10KST1 sets, primary screen (AID 487;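 active = visually confirmed hit in the image check and inhibition above 20%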;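 as to inhibition: signal is fraction of cell area covered by stained E-selectin grains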;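 as to nuclei count: 100% = median nuclei count of all wells on the same plate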); conditions: HUVEC TNFalpha-induced E-selectin immunofluorescence imaging, at 2 µM; inhibition: stronger effect = higher value; nuclei count: measured here: cell number, toxicity
[4] = Primary imaging screen for DUSP6 inhibitors that restore phospho-Erk in transfected HeLa cells, chemical complementation (AID 609;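 active = compounds giving at least 50% inhibition in the cell-based MKP-3 phosphatase rescue imaging test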;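 as to inhibition: phospho-Erk level distribution per well compared with pooled transfected vehicle control wells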); conditions: HeLa MKP-3 transfected, phospho-Erk imaging KS statistic, at 10 µM, cells stimulated with TPA for 15 min
[5] = biological target: Dual specificity protein phosphatase 6 (Homo sapiens) (UniProt Q16828); assay: as above; conditions: HeLa MKP-3 transfected, phospho-Erk imaging KS statistic; at 10 µM; stronger effect = higher value; cells stimulated with TPA for 15 min
Chain of Dual specificity protein phosphatase 6 (Homo sapiens) (Q16828 whole entry, looked up): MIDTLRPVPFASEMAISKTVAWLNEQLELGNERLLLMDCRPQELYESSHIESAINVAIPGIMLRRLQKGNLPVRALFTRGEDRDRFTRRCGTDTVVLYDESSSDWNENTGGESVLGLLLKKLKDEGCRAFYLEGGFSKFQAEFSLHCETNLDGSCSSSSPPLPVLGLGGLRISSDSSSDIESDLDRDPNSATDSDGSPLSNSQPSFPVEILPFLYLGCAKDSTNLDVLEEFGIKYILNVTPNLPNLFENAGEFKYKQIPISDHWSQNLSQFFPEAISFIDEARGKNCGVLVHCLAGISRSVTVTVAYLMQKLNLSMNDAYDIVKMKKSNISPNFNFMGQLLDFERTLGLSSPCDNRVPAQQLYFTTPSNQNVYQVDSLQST

[6] = biological target: Voltage-gated potassium channel subunit beta-2 (Rattus norvegicus) (UniProt P62483); assay: inhibitors of rat Kvbeta2 reductase activity – biochemical, NADPH fluorescence, primary screen (AID 622;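 active = fluorescence slope higher than the sample average by over 3 SD, cut at about -0.22 in these data, passing the limit was not always enough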;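 also: slope of raw intensity against log time taken from 70 to 1610 s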); conditions: recombinant KvBeta, 4-cyanobenzaldehyde reduction, at 10 µM, stronger effect = higher value
Chain of Voltage-gated potassium channel subunit beta-2 (Rattus norvegicus) (P62483 whole entry, looked up): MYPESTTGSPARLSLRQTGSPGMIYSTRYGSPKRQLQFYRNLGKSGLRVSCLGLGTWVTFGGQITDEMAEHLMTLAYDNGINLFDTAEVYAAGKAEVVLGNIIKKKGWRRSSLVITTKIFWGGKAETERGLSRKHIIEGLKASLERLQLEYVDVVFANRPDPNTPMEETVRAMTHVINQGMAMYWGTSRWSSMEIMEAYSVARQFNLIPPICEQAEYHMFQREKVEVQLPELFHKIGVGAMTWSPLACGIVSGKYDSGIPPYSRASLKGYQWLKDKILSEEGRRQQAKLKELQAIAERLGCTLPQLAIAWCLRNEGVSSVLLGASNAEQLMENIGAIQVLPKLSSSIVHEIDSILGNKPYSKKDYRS

[7] = biological target: Voltage-gated potassium channel subunit beta-2 (Rattus norvegicus) (UniProt P62483); assay: enhancers of rat Kvbeta2 NADPH turnover – biochemical, NADPH fluorescence, primary screen (AID 623;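 active = NADPH fluorescence slope more negative than the mean of all samples by about 3 SD, 99.7% confidence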;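 also: fluorescence intensity change per second fitted from 20 to 320 s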); conditions: Recombinant KvBeta, NADPH fluorescence decrease slope, 10 min; at 10 µM; stronger effect = lower value
[8] = biological target: Alpha-2C adrenergic receptor (Homo sapiens) (UniProt P18825); assay: compounds altering alpha2C-coupled GIRK flux – cell-based, HEK293 alpha2C/GIRK1/2, thallium flux, primary screen (AID 624;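 active = fluorescence slope after compound addition differing from the mean of all screened samples at 99.7% confidence, in either direction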;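 also: slope of fluorescence ratio to pre-addition baseline per second over 15 to 24 s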); conditions: thallium flux BTC fluorescence, at 10 µM, actives lie on both sides
Chain of Alpha-2C adrenergic receptor (Homo sapiens) (P18825 whole entry, looked up): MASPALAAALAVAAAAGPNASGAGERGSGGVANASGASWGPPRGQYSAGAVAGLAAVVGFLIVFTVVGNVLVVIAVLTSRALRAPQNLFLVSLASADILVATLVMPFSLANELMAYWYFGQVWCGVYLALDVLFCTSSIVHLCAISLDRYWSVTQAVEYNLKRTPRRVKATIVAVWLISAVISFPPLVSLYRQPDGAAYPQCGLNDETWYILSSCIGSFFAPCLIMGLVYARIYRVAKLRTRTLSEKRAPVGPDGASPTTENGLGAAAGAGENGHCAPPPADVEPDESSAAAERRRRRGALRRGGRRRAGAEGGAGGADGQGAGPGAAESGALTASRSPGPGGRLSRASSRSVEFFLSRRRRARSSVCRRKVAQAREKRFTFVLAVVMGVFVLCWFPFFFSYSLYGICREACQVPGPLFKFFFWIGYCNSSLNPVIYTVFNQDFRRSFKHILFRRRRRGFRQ

[9] = inhibitors of larval lipid processing in zebrafish, primary screen, whole organism, PED6 fluorescence, gall bladder and intestine (AID 686;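 active = a full or partial loss of lipid-probe fluorescence in the fish gall bladder, intestine or both, judged by eye; inactive = no fluorescence loss, or compound toxic to the fish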;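 also: larvae 5 to 7 days old with five fish per well; signal comes from phospholipase A2 cleavage of quenched PED6 carried via bile; overnight exposure to compound and PED6 before scoring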); conditions: Zebrafish larvae PED6 lipid processing, fluorescence scoring; screened at 20 µM (by protocol)
[10] = loss of swimming-algae plug formation – whole organism, Chlamydomonas reinhardtii, WT vs cilia-less mutant, absorbance, 96-well, primary screen (AID 463189); conditions: Chlamydomonas reinhardtii gravitaxis, OD600 absorbance, 2 days; at 10 µM; stronger effect = higher value;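 also: 0% = wild type cc124 cells in DMSO and 100% = ciliumless bld1 mutant cells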
[11] = blockers of RIG-like receptor reporter activation – cell-based, Sendai virus stimulus, luciferase, 10K MLSCN set, TLR/RLR signaling modifier project, primary screen (AID 602276;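 active = inhibition at or above 50% at 10 µM; inactive = inhibition below 50%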;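 also: firefly luciferase from ISG56 promoter only with Renilla not read in this screen; 0% = Sendai virus plus DMSO and 100% = medium plus DMSO without virus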); conditions: HEK293 RL24 IRF3 luciferase reporter, at 10 µM, stronger effect = higher value
[12] = TLR3 IRF3 reporter activation blockers – cell-based, poly I:C stimulus, luciferase, 10K MLSCN set, primary screen (AID 602277;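 active = inhibition of the reporter signal at or above 50%; inactive = inhibition below 50%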); conditions: HEK293-TLR3 RL24 IRF3 luciferase reporter, at 10 µM, stronger effect = higher value
[13] = measured here: cell density z-score
[14] = measured here: nuclear c-Myc green intensity z-score
[15] = measured here: nuclear pErk red intensity z-score, stronger effect = higher value

| SMILES | cell count [1] | inhibition [1] | inhibition of aggregation [2] | nuclei count [2] [%] | inhibition [3] | nuclei count [3] [%] | z-score [4, 13] | z-score [4, 14] | z-score [4, 15] | inhibition [5] | fluorescence slope [6] | NADPH fluorescence slope [7] | slope [8] | outcome [9] | inhibition [10] | inhibition [11] | inhibition [12] |
| --- | --- | --- | --- | --- | --- | --- | --- | --- | --- | --- | --- | --- | --- | --- | --- | --- | --- |
| COc1ccc(Nc2nc(Nc3ccc(OC)cc3)nc(-n3[nH]c(=O)c(C)c3C)n2)cc1 | 656 | -10.8% (inactive) | 0.5% (inactive) | 124 | -17.7% (inactive) | 122 | -0.0693 | 1.31 | 0.0692 | 13.9% (inactive) | -0.474 (inactive) | -5.6e-05 (inactive) | 0.00543 (inactive) | inactive | 2.29% (inactive) | 22.1% (inactive) | 8.22% (inactive) |
| Cc1c(/C(O)=C2/C(=O)C(=O)N(CCN3CCOCC3)C2c2cccnc2)cnn1-c1ccccc1 (stereo not given) | 509 | 4.8% (inactive) | 1.3% (inactive) | 102 | -26.8% (inactive) | 107 | 0.15 | -0.278 | -0.0426 | 1.6e-07% (inactive) | -0.602 (inactive) | -1.5e-05 (inactive) | 0.00432 (inactive) | inactive | 23.9% (inactive) | -12% (inactive) | -9.27% (inactive) |
| CCOC(=O)N1CCC(=C2c3ccc(Cl)cc3CCc3cccnc32)CC1 | 695 | -7.4% (inactive) | -15% (inactive) | 106 | -79.3% (inactive) | 132 | 1.11 | 0.137 | -0.637 | 27.1% (inactive) | -0.512 (inactive) | -3.2e-05 (inactive) | 0.00337 (inactive) | inactive; toxic | -6.14% (inactive) and -3.57% (inactive) | -15.2% (inactive) | -34% (inactive) |
| COC(=O)c1ccc(-c2sc3nc(N4CCOCC4)c4c(c3c2N)CCCC4)o1 | 683 | -7.7% (inactive) | -43% (inactive) | 103 | 18.1% (inactive) | 126 | -0.0797 | 0.0278 | 1.68 | 14.4% (inactive) | -0.000813 (inactive) | 0 (inactive) | 0.0101 (inactive) | inactive | -6.82% (inactive) | 13% (inactive) | -14.5% (inactive) |
| Cc1cc(C)nc(NC2=NCC(=O)N2c2ccc(Cl)cc2)n1 | 641 | -3.3% (inactive) | -9.6% (inactive) | 111 | -78.7% (inactive) | 107 | 0.855 | 0.968 | -1.07 | 13.9% (inactive) | -0.492 (inactive) | -1.6e-05 (inactive) | 0.00625 (inactive) | inactive | -3.81% (inactive) | 15.2% (inactive) | 17.2% (inactive) |
| CC(C)(C)n1cnc2cc(NS(=O)(=O)c3ccc(Br)cc3)ccc21 | 543 | -1.5% (inactive) | -9.9% (inactive) | 99.9 | -37% (inactive) | 108 | 0.246 | 1.31 | -0.322 | -5.26% (inactive) | -0.373 (inactive) | 2.9e-05 (inactive) | 0.00461 (inactive) | inactive | -15% (inactive) | 15.5% (inactive) | 13.8% (inactive) |
| CC(C)(C)NCC(O)COc1cccc2c1C[C@H](O)[C@H](O)C2 (stereo not given in full) | 666 | 3.8% (inactive) | -15.5% (inactive) | 101 | -100% (inactive) | 118 | 0.108 | 0.144 | 1.49 | -0.828% (inactive) | -0.441 (inactive) | -2.9e-05 (inactive) | 0.00396 (inactive) | inactive | 18.1% (inactive) | 9.2% (inactive) | 32.8% (inactive) |
| Oc1c(I)cc(I)c2cccnc12 | 615 | -0.5% (inactive) | -10.9% (inactive) | 110 | -79.9% (inactive) | 121 | -0.0594 | -1.99 | 1.27 | -11.9% (inactive) | -0.436 (inactive) | 7.6e-06 (inactive) | 0.00528 (inactive) | inactive | 2.25% (inactive) | 12.4% (inactive) | 30.5% (inactive) |
| CCOC(=O)CSC1=C(C#N)C(c2ccc3c(c2)OCO3)CC(=O)N1 (stereo not given) | 562 | -1.1% (inactive) | -16.1% (inactive) | 82.2 | -43.4% (inactive) | 80.7 | -0.992 | 0.745 | 0.964 | 3.66% (inactive) | -0.471 (inactive) | -0.000313 (inactive) | 0.00534 (inactive) | inactive | 14.3% (inactive) | 36.8% (inactive) | 34.7% (inactive) |
| C[C@]12CCC(=O)C=C1CC[C@@H]1[C@@H]2CC[C@@]2(C)[C@H]1CC[C@]2(O)C(=O)CO | 695 | 0.6% (inactive) | 27.5% (inactive) | 102 | -97.9% (inactive) | 125 | 0.881 | 0.613 | -1.07 | 8% (inactive) | -0.52 (inactive) | -6.8e-05 (inactive) | 0.00434 (inactive) | inactive | -0.27% (inactive) and -16.6% (inactive) | 5.65% (inactive) | 35.1% (inactive) |
| c1cncc(-c2nnc3sc(-c4ccco4)nn23)c1 | 535 | 0.4% (inactive) | 3.4% (inactive) | 94.2 | -81.8% (inactive) | 105 | 0.315 | -1.33 | 1.09 | -2.47% (inactive) | -0.476 (inactive) | -8.1e-06 (inactive) | 0.00677 (inactive) | inactive | 1.41% (inactive) | 13.2% (inactive) | -2.28% (inactive) |
| COc1ccc2c(c1)c(CC(=O)OCC(=O)O)c(C)n2C(=O)c1ccc(Cl)cc1 | 609 | -4% (inactive) | -25.2% (inactive) | 89.1 | -34.9% (inactive) | 111 | -0.113 | 0.548 | -0.549 | 17.3% (inactive) | -0.451 (inactive) | -3.8e-05 (inactive) | 0.00555 (inactive) | inactive | 14.4% (inactive) | 11.9% (inactive) | 36.9% (inactive) |
| CC1(C)S[C@@H]2[C@H](NC(=O)C(C(=O)O)c3ccccc3)C(=O)N2[C@H]1C(=O)O (stereo not given in full) | 588 | -12.5% (inactive) | -7.6% (inactive) | 99.1 | -51.3% (inactive) | 138 | 0.424 | 0.193 | -0.471 | 13.3% (inactive) | -0.487 (inactive) | -2.7e-05 (inactive) | 0.00471 (inactive) | inactive | 37.9% (inactive) | -4.51% (inactive) | 13% (inactive) |
| Cc1oc2cc(O)ccc2c(=O)c1-c1cnn(-c2ccccc2)c1 | 454 | -6.5% (inactive) | -9% (inactive) | 102 | -212% (inactive) | 120 | -0.098 | -0.0689 | 0.86 | -9.91% (inactive) | -0.486 (inactive) | 1.2e-05 (inactive) | 0.00452 (inactive) | inactive | 9.82% (inactive) | 7.89% (inactive) | 0.114% (inactive) |
| CC(C)NCC(O)COc1ccc(CCOCC2CC2)cc1 (stereo not given) | 564 | -5.6% (inactive) | 10.6% (inactive) | 102 | -146% (inactive) | 119 | -0.149 | 0.261 | 0.0924 | 1.48% (inactive) | -0.454 (inactive) | -2.4e-05 (inactive) | 0.0053 (inactive) | inactive | 7.04% (inactive) and 48.4% (inactive) | 12.5% (inactive) | 37.3% (inactive) |
| Oc1c(Cl)cc(Cl)cc1CNc1ccc(Br)cn1 | 580 | -1.3% (inactive) | -20.5% (inactive) | 108 | -9.9% (inactive) | 102 | -1.08 | 0.507 | -0.618 | -3.5% (inactive) | -0.357 (inactive) | 1.5e-05 (inactive) | 0.00449 (inactive) | inactive | -5.67% (inactive) | 17% (inactive) | 20.5% (inactive) |
| CC(=O)Oc1cc(C(C)C)c(OCCN(C)C)cc1C | 467 | -9.4% (inactive) | 22.4% (inactive) | 95.3 | -10.4% (inactive) | 108 | -0.0151 | 0.045 | -0.157 | 13.3% (inactive) | -0.475 (inactive) | -5.3e-05 (inactive) | 0.0046 (inactive) | inactive | 6.3% (inactive) and 24.6% (inactive) | 15% (inactive) | 49.2% (inactive) |
| CCCC(=O)Nc1ncnc2c1ncn2[C@@H]1O[C@@H]2COP(=O)(O)O[C@H]2[C@H]1OC(=O)CCC | 447 | 15.4% (inactive) | 14.3% (inactive) | 96.1 | -67.8% (inactive) | 127 | 0.217 | 0.395 | 0.177 | 21.2% (inactive) | -0.511 (inactive) | -7.6e-06 (inactive) | 0.00504 (inactive) | inactive | 29.3% (inactive) | 18.6% (inactive) | 40.7% (inactive) |
| CC(=O)[C@H]1[C@H](C#N)C[C@H]2[C@@H]3CC=C4C[C@@H](O)CC[C@]4(C)[C@H]3CC[C@@]21C | 645 | -9.3% (inactive) | -4.8% (inactive) | 106 | -91.5% (inactive) | 119 | 0.975 | -0.917 | -0.46 | -2.46% (inactive) | -0.457 (inactive) | -4e-05 (inactive) | 0.00539 (inactive) | inactive | 14.4% (inactive) | 10.7% (inactive) | 42.4% (inactive) |
| OC(CCN1CCCCC1)(c1ccccc1)c1ccccc1 | 674 | -1.6% (inactive) | -18% (inactive) | 108 | -75.5% (inactive) | 114 | 0.144 | -1.15 | -0.931 | -0.493% (inactive) | -0.458 (inactive) | -3.9e-05 (inactive) | 0.00533 (inactive) | inactive | -6.75% (inactive) | 16.1% (inactive) | 48% (inactive) |
